From PubChem BioAssay AID588335 (The Scripps Research Institute Molecular Screening Center, 2011) come the findings set out here.

The structures appear in SMILES notation. In all, about 360,000 compounds went through this assay and about 4,500 (1.2%) were called active. Only a selection was taken, and actives are over-represented in it overall. A number with no mark means an inactive call. Cut-off read from the data, not from the text of the source: active = inhibition above about 30%; inactive = the rest.

The test is described as follows: inhibition of GDH and TPI enzymes – biochemical, absorbance, full deck, artefact control for M. tuberculosis FBA inhibitor project, primary screen (AID 588335).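 Note: 0% = DMSO wells and 100% = wells lacking the enzyme.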 The settings on record: GDH-TPI coupled enzyme counterscreen, NADH absorbance; at 4.8 µM; stronger effect = higher value. (The purpose of a counterscreen is to sort out artefacts and off-target activity.)
On to `O=C(CN1CCN(S(=O)(=O)c2cc(Cl)ccc2Cl)CC1)c1ccc(O)c(O)c1`, for which the inhibition is 18.1%. For `COc1ccc(C(=O)NCC2CCCCC2)cc1S(=O)(=O)N1CCCC1`, the inhibition is 1.39%. Regarding `COc1cc(Nc2nc3ccc(Cl)cc3n3cnnc23)cc(OC)c1OC`, the inhibition is -2.21%. `Cc1ccc(/C=N/NC(=S)Nc2cccc(S(=O)(=O)N(C)C)c2)o1`: the inhibition was 55.8% (active). Consider `O=C(CN1CCN(Cc2ccccc2)CC1)Nc1ccc(F)c(F)c1`, for which the inhibition is -9.79%.

As for `CCc1ccc(C(=O)COC(=O)c2ccco2)cc1`, the inhibition is -8.19%. As to `COc1ccc(/C=C2\SC(=O)N(CCC(=O)NC3CCS(=O)(=O)C3)C2=O)cc1` (stereo not given), the inhibition is 41% (active). Regarding `CCn1ccnc1CNC(=O)CC1C(=O)NCCN1CCCc1ccccc1` (stereo not given), the inhibition was 1.04%. For the compound `CC1(C)COC(c2cccn2Cc2ccccc2Cl)=N1`, the inhibition was 12.7%. Turning to `COc1ccc(CNC(=O)C[C@H]2C[C@H](C(=O)N3CCOCC3)[C@@]3(CCC4CCCC4)c4[nH]c5ccc(Cl)cc5c4CCN3C2=O)cc1OC`, the inhibition was -3.13%.

Take `CCC(C)(C)c1ccc(Oc2ccc(NC(=O)COC(=O)C3=COCCO3)cc2)cc1`: the inhibition was -7.05%.

With `CCOC(=O)C1CCN(S(=O)(=O)c2ccc3c(c2)N(C)C(=O)CC(=O)N3C)CC1`, the inhibition was 6.72%. Under `CC(C)(C)NC(=O)COC(=O)c1cc(Br)ccc1Cl` stands -3.49%; under `CC(C)Nc1ccc(-n2nc3ccccc3[n+]2[O-])cc1`, 21.6%; under `CC(C(=O)NC1CCCCC1)N1C(=O)c2cccc3cccc1c23` (stereo not given), 8.59%. For `Cc1cc(/C=N/Nc2ccc([N+](=O)[O-])cn2)c(C)n1-c1cccc(C(=O)O)c1`, the inhibition is 38% (active). `CC(Oc1ccc2c(-c3ccccc3)cc(=O)oc2c1)C(=O)NC(Cc1c[nH]c2ccccc12)C(=O)O` (stereo not given): the inhibition is 15.9%.

Take `COC(=O)c1ccc(NC(=O)C23CC4CC(C2)CC(n2cnc(Cl)n2)(C4)C3)cc1`: the inhibition is 7.31%. As for `O=C(Nc1ccc(Br)c2cccnc12)c1ccc(Cn2cc([N+](=O)[O-])cn2)o1`, the inhibition was 4.69%. Take `CCCCN(C(=O)c1ccc2ccccc2c1)c1c(N)n(CCCC)c(=O)[nH]c1=O`: the inhibition is 1.27%.

Consider `Cc1ccccc1/C=C\c1nc(O)c([N+](=O)[O-])c(=O)[nH]1`, for which the inhibition was 34.9% (active). For `CCCNS(=O)(=O)c1ccc(CCC(=O)NCc2cccnc2)cc1`, the inhibition is 1.83%. On to `COc1ccc(/C=C2\SC(=O)N(CCC(=O)NCCCn3ccnc3)C2=O)cc1`, for which the inhibition is 43.6% (active). Under `CCOC(=O)[C@H]1CCC[C@@H](NS(=O)(=O)c2ccc(NC(C)=O)cc2)C1` stands -3.39%; under `O=C(CNC(=O)c1ccccc1)NCC(=O)OCc1ccc(Cl)cc1`, 4.85%. On to `NC(=O)Cn1nc([N+](=O)[O-])nc1Oc1ccc(Br)cc1`, for which the inhibition is -2.44%. For `CN(C)c1ccc(-c2nnc(-c3cccnc3)o2)cc1`, the inhibition is 30%. Under `CCN1C(=O)[C@H]2[C@@H](c3ccccc3)N[C@]3(CCCN(Cc4ccc(C)cc4)C3=O)[C@H]2C1=O` stands -3.32%; under `COc1ccc(S(=O)(=O)N2CCCCCC2)cc1NC(=O)Cc1ccc(OC)c(OC)c1`, -2.16%; under `COc1cccc(/C=C/c2ccc3ccccc3n2)c1OC(C)=O`, 22.8%. As for `COc1ccc(NC2=CC(=S)NC(C)(C)C2)cc1`, the figure is 31.3% (active). On to `O=c1c2sccc2nc(SCc2cc(=O)n3ccccc3n2)n1-c1ccc(Br)cc1`, for which the inhibition is 32.1% (active). In the case of `COc1ccccc1Oc1ccc(N/C=C2/CCCC2=O)cc1`, the inhibition was 33.3% (active).

As for `CC1(c2ccc(Cl)cc2Cl)NC(=O)N(CC(=O)Nc2cccnc2Cl)C1=O` (stereo not given), the inhibition is 0%. Take `CN(C)CCCOc1ccc(-c2ccc3nccn3c2)cn1`: the inhibition is 6.19%.

For the compound `O=C1C(=O)N(CCCN2CCOCC2)C(c2ccc([N+](=O)[O-])cc2)/C1=C(\O)c1ccc2c(c1)OCCO2` (stereo not given), the inhibition was 33.9% (active). As to `COc1cc(NC(=O)CCNC(=O)Cn2ccc3ccccc3c2=O)cc(OC)c1OC`, the inhibition was -1.5%.

For `CCOC(=O)CN(C(=O)CN1CCOCC1)c1ccc(Br)cc1`, the inhibition is 9.62%.

In the case of `COc1ccc(CNC(=O)c2c(C)cc(=O)oc2C)cc1OC`, the inhibition is 5.96%. As for `COC(=O)CSc1nnc(NC(=O)CCc2ccccc2)s1`, the figure is 3.45%; as for `COc1ccc2[nH]c(=O)c(CNc3ccc(C)c(C)c3)cc2c1`, 7.26%; as for `COc1cccc(C2/C(=C(/O)c3ccc(F)cc3)C(=O)C(=O)N2CCN(C)C)c1` (stereo not given), 10.2%. With `COc1ccc(/C=N/N=C/c2c[nH]c(=O)c(C#N)c2Nc2ccccc2)cc1`, the inhibition is 50.2% (active). For `COc1cccc(-n2c(SCC(=O)NC3CCCCC3)nc3n[nH]c(C)c3c2=N)c1`, the inhibition is 0.37%. On to `COc1ccc(C2=NS(=O)(=O)N(C)C(C(=O)N3CCCCC3)=C2)cc1`, for which the inhibition is 24.4%. `O=C(Oc1cccc(NC2=NS(=O)(=O)c3ccccc32)c1)c1ccncc1`: the inhibition is 0.95%. Regarding `NC(=S)c1ccc(C(N)=S)o1`, the inhibition was 33.3% (active).

`O=C(N/N=C/c1c(O)n(C2CC2)c(=S)[nH]c1=O)c1ccccc1`: the inhibition was 25.8%. For the compound `COc1ccc(N2C(=O)/C(=C\c3ccco3)N=C2SCC(N)=O)cc1Cl`, the inhibition is 8.83%.

For the compound `CCn1c(SCC(=O)Nc2ccc(Br)cc2)nc2sc3c(c2c1=O)CCN(C)C3`, the inhibition is 6.95%.

As for `CC12CCC(=O)N1C(C(=O)NCCN1C(=O)S/C(=C\c3ccccc3F)C1=O)CS2` (stereo not given), the inhibition was 21.5%. As for `CN(Cc1ccccc1)C(=O)COC(=O)/C=C/c1ccc2c(c1)OCO2`, the inhibition was 35% (active). Under `COC(=O)C(C(=O)Nc1cccc(C)n1)C1CCCCCC1` (stereo not given) stands 14.9%; under `CN(Cc1ccccc1)C(=O)C(=O)c1cn(CC(=O)N2CCCC2)c2ccccc12`, 13.8%; under `O=C(N/N=C/c1ccsc1)c1cc(O)cc(O)c1`, 4.09%.

On to `CCN(CC)CCCNC(=O)c1ccc2c(=O)n(Cc3ccc4c(c3)OCO4)c(=S)[nH]c2c1`, for which the inhibition is 3.66%. `CCOC(=O)c1c(NC(=S)NC(=O)/C=C/c2cccs2)sc(C)c1C`: the inhibition was -3.37%. For the compound `CCCSc1nc2sc3c(c2c(=O)n1-c1ccc(OC)cc1)CCN(C)C3`, the inhibition is 14.5%. Turning to `CC1(C)CC(O)C(CCC(O)c2ccccc2)C(C)(C)N1` (stereo not given), the inhibition was 11.8%.

As to `Cc1cccc(N2CCN(C(=O)CCS(=O)(=O)c3ccc4c(c3)NC(=O)C(C)S4)CC2)c1C` (stereo not given), the inhibition was -2.95%. Take `NC1=NOC(=O)C1C1CCCCC1` (stereo not given): the inhibition is -5.11%. Take `Cc1ccc(C(=O)N/N=C\c2cc(Br)c(Br)o2)cn1`: the inhibition was 9.96%. Under `CC(Oc1ccccc1[N+](=O)[O-])C(=O)N/N=C/c1ccoc1` (stereo not given) stands 5.72%. `O=C(N/N=C/c1cc(Br)c(O)c([N+](=O)[O-])c1)C(O)(c1ccccc1)c1ccccc1`: the inhibition was 79.3% (active). For `Cc1ccc(CNC(=O)CC(NC(=O)c2ccccc2)c2ccccc2)cc1` (stereo not given), the inhibition is -12.7%.

Turning to `O=C(CC1SC(N2CCOCC2)=NC1=O)Nc1ccccc1F` (stereo not given), the inhibition was 10.5%. With `Cc1[nH]n(C)c(=O)c1N=Nc1ccc(S(C)(=O)=O)cc1`, the inhibition is 33.3% (active). Regarding `Cc1ccc(-n2ncc3c2CC(C)(C)CC3NC(=O)Cc2c(C)noc2C)cc1` (stereo not given), the inhibition was 2.41%. Under `CC1(C)Cc2ccccc2-c2nnc(-c3cccc(O)c3)n21` stands 3.02%; under `C=CCn1c(=NC(=O)c2ccc(S(=O)(=O)N3CCCC3)cc2)sc2cc(NC(C)=O)ccc21`, 28.4%. As to `CC(=O)c1ccc(OCCCC(=O)Nc2ccc(C)c(S(=O)(=O)N3CCOCC3)c2)cc1`, the inhibition is 7.22%. Take `CCOC(=O)N1CCC(NC(=O)C(C)n2c3ccccc3c3cnn(C)c(=O)c32)CC1` (stereo not given): the inhibition was 1.24%. Regarding `CN(CC(=O)Nc1ccccc1F)CC(=O)Nc1ccccc1Br`, the inhibition is -8.02%.

In the case of `O=C(Cc1ccccn1)c1ccc(O)cc1O`, the inhibition was 33.6% (active). Consider `CC(C)CNC(=O)C(=O)NCC(c1ccc2c(c1)OCO2)N1CCOCC1` (stereo not given), for which the inhibition is -0.84%. With `Oc1oc(-c2ccccc2Br)nc1/C=N/c1ccccn1`, the inhibition was 15.5%. `Cc1cc(-c2ccccc2)nc(N2CCC(C(=O)NC34CC5CC(CC(C5)C3)C4)CC2)n1`: the inhibition was -1.41%. Under `Oc1c(Br)cc(/C=N/NC(=S)NCC2CCCO2)cc1Br` (stereo not given) stands 37.8% (active). In the case of `CCn1c(NC(=O)c2nn(C)cc2Br)nc2ccccc21`, the inhibition is 6.37%. For `COc1ccccc1-n1ccnc(SCC(=O)NC2CCCCC2)c1=O`, the inhibition is 7.32%. Turning to `COc1ccccc1-n1c(O)c(C=NC2CC2)c(=O)[nH]c1=O`, the inhibition was -4.18%. As for `C/C(=N\NC(=O)c1ccc(NS(=O)(=O)c2cccs2)cc1)c1ccc2ccccc2c1`, the figure is 32.1% (active).

Regarding `O=S(=O)(Nc1ccccc1)c1ccc(NS(=O)(=O)c2cccs2)cc1`, the inhibition was 14.9%.

For the compound `CCN1C(=NCCc2cccnc2)N[C@@H](c2ccccc2)[C@H](C(=O)OC)[C@H]1C`, the inhibition is -8.4%.

For `CCN(CC)c1ccc(C(=O)OCC(=O)c2ccco2)cc1`, the inhibition is 31.4% (active). `CCOC(=O)c1c(C)[nH]c(C)c1C(=O)COC(=O)/C=C/c1cccc([N+](=O)[O-])c1`: the inhibition was 5.36%.

Consider `CC(=O)Nc1ccc(S(=O)(=O)NCC(=O)OCC(=O)c2ccc[nH]2)cc1`, for which the inhibition was 4.57%.

Regarding `O=C(N/N=C/c1c(O)n(C2CC2)c(=S)[nH]c1=O)c1ccccc1Cl`, the inhibition was 40.6% (active). Under `Cc1ccc(O)c(CCc2ccccc2)n1` stands 5.82%; under `COc1ccc(CNC(=O)C(NS(=O)(=O)c2cccc3nsnc23)C(C)C)cc1` (stereo not given), 1.17%; under `Cc1nonc1C(=O)N/N=C/c1ccc(O)cc1`, 29.1%. As for `CN(C)c1ccc(Nc2c3c4c(cccc4n(C)c2=O)C(=O)c2ccccc2-3)cc1`, the figure is 5.68%; as for `CN1CCN(C(=O)/C(=C\c2cccs2)NC(=O)c2cccs2)CC1`, 30.9% (active); as for `CCCCc1ccc(S(N)(=O)=O)cc1`, 1.6%. On to `Cn1nccc1/C=N\NC(=O)c1ccc(Cl)cc1`, for which the inhibition was -10.2%.

Broadly, the inhibition is the drop in the measured response relative to a control, in per cent.
